In PubChem BioAssay (Tox21) one finds Potency, activity change, negative = cytotoxic and activity change, negative = cytotoxicity data, which are given here for 34 molecules.

Results filed as inconclusive are left out. A call without a number means that no potency is given here. Active and inactive are the calls of the source. Calls come from the whole dose curve; as a rule, active = well fitted curve in the direction sought with a large enough effect in the repeat runs; inconclusive = weak or mixed curves; inactive = no such curve, though single readings can be large; an effect the other way counts as inactive or inconclusive.
Note: nearly all actives have a fitted effect of over 50% in size.

The first assay can be described thus: qHTS RealTime-Glo MT Cell Viability Assay in HepG2 cells - 16 hour (AID 1224885). Particulars: RealTime-Glo luminescence; series mostly up to 76.8 µM. The method, boiled down: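 HepG2 cells were seeded at 600 cells/well together with NanoLuc luciferase and a cell-permeant prosubstrate, preincubated 5 h at 37 C/5% CO2, then pin-dosed with compounds in DMSO. Nonlytic luminescence from viable cells was read at each time point.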
In general terms: qHTS replaces the single test concentration by a dilution series.
Consider `CN(Cc1ccc(C(C)(C)C)cc1)Cc1cccc2ccccc12`, for which the Potency entry is “inactive”.

Take `COc1ccc(-c2nc3ccc(C4=NNC(=O)CC4C)cc3[nH]2)cc1` (centres undefined): the Potency entry was “inactive”.

On to `CN1CCC(=C2c3ccccc3Sc3ccccc32)CC1`, for which the Potency entry is “inactive”.

For the molecule `CCCCC(=O)OCC(=O)[C@H]1[C@H](C)C[C@H]2[C@@H]3C[C@H](F)C4=CC(=O)C=C[C@]4(C)[C@@]3(F)[C@@H](O)C[C@@]21C`, the Potency entry was “inactive”.

Regarding `Clc1ccc2c(c1)CCc1cccnc1C2=C1CCNCC1`, the Potency result is “inactive”.

In the case of `CCn1cc(C(=O)O)c(=O)c2cnc(N3CCNCC3)nc21`, the Potency entry was “inactive”.

Regarding `CCOc1ccc(N=Nc2ccc(/C=C/c3ccc(N=Nc4ccc(OCC)cc4)cc3S(=O)(=O)O)c(S(=O)(=O)O)c2)cc1`, the Potency entry is “inactive”.

On to `COc1cc(C(=O)OCCCN2CCCN(CCCOC(=O)c3cc(OC)c(OC)c(OC)c3)CC2)cc(OC)c1OC`, for which the Potency result was “inactive”.

For `NS(=O)(=O)c1ccc(N2CCCCS2(=O)=O)cc1`, the Potency result is “inactive”.

In the case of `CCCCCCCC/C=C\CCCCCCCC(=O)OCC`, the Potency entry was “inactive”.

With `Nc1cc(C(=O)O)c(O)c(S(=O)(=O)O)c1`, the Potency entry was “inactive”.

As to `C/C=C/C(=O)CC`, the activity change, negative = cytotoxic was 0.412% [at 15.8 µM] (inactive).

In the case of `ClCCOCCOCCCl`, the Potency result was “inactive”.

For `CCN(CC)CCNC(=O)c1cc(Br)c(N)cc1OC`, the Potency result is “inactive”.

Regarding `O=C(O)C(S)C(S)C(=O)O` (centres undefined), the Potency result was “inactive”.

Turning to `O=[N+]([O-])c1ccc2[nH]ncc2c1`, the Potency result was “inactive”.

Consider `CCCCCCCCCCO[C@@H]1O[C@H](CO)[C@@H](O)[C@H](O)[C@H]1O`, for which the Potency result is “inactive”.

For `CCCCCCCCCCCCCCCCCCOS(=O)(=O)O`, the Potency result was “inactive”.

Regarding `CN(C)c1ccc(/C=C/c2ccc([N+](=O)[O-])cc2)cc1`, the activity change, negative = cytotoxic is -7.1% [at 6.97 µM] (inactive).

On to `C[N+]1(C)CCC(OC(=O)C(O)(c2ccccc2)C2CCCC2)C1` (centres undefined), for which the Potency entry is “inactive”.

With `CCO[Si](CCCCl)(OCC)OCC`, the Potency entry was “inactive”.

In the case of `Nc1ncn([C@H]2C[C@H](O)[C@@H](CO)O2)c(=O)n1`, the Potency result was “inactive”.

As for `O=C1OC(=O)C2C3C=CC(C3)C12` (centres undefined), the Potency entry is “inactive”.

As for `CCCCCCCCO[C@@H]1O[C@H](CO)[C@@H](O)[C@H](O)[C@H]1O`, the Potency entry was “inactive”.

For the molecule `C/C(=C(\CCOP(=O)(O)O)SC(=O)c1ccccc1)N(C=O)Cc1cnc(C)nc1N`, the activity change, negative = cytotoxic is 1.38% [at 6.97 µM] (inactive).

As to `CCCCOC(=O)CCCCCCCC(=O)OCCCC`, the Potency result was “inactive”.

For `CN1C[C@H]2c3ccccc3Oc3ccc(Cl)cc3[C@@H]2C1`, the Potency entry is “inactive”.

Turning to `O=C(O)c1ccccc1Cl`, the Potency result was “inactive”.

In the case of `Cc1cc(N)c2cc(NC(=O)Nc3ccc4nc(C)cc(N)c4c3)ccc2n1`, the Potency entry is “inactive”.

For `O=C1CCC(=O)O1`, the Potency entry is “inactive”.

`O=C(NCCO[N+](=O)[O-])c1cccnc1`: the Potency result is “inactive”.

In the case of `CCN(CC)CCOC(=O)C(Cc1cccc2ccccc12)CC1CCCO1` (centres undefined), the Potency result is “inactive”.

For the molecule `C[C@H](CCC(=O)O)[C@H]1CC[C@H]2[C@@H]3CC[C@@H]4C[C@H](O)CC[C@]4(C)[C@H]3C[C@H](O)[C@]12C`, the Potency entry is “inactive”.

With `CCc1cc(C2=C(C(=O)O)N(c3ccccc3C(F)(F)F)S(=O)(=O)c3ccccc32)cc2c1OCO2`, the Potency entry is “inactive”.

The nature of a further assay: qHTS RealTime-Glo MT Cell Viability Assay in HEK293 cells - 24 hour (AID 1224886). For activity change, negative = cytotoxicity: top concentration of the series differs between compounds. Note: potency is the fitted concentration of half-maximal effect. The settings on record: RealTime-Glo luminescence; series mostly up to 76.8 µM. A digest of the protocol:
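HEK293 cells were seeded at 600 cells/well together with NanoLuc luciferase and cell-permeant prosubstrate, preincubated 5 h at 37 C/5% CO2, then given compound in DMSO by pintool. Luminescence from viable-cell prosubstrate reduction was read repeatedly over 40 h.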
Turning to `CN(Cc1ccc(C(C)(C)C)cc1)Cc1cccc2ccccc12`, the Potency result was “inactive”.

`COc1ccc(-c2nc3ccc(C4=NNC(=O)CC4C)cc3[nH]2)cc1` (centres undefined): the Potency was 9.52 µM (active).

Consider `CN1CCC(=C2c3ccccc3Sc3ccccc32)CC1`, for which the Potency entry is “inactive”.

Take `CCCCC(=O)OCC(=O)[C@H]1[C@H](C)C[C@H]2[C@@H]3C[C@H](F)C4=CC(=O)C=C[C@]4(C)[C@@]3(F)[C@@H](O)C[C@@]21C`: the Potency result is “inactive”.

For `CCn1cc(C(=O)O)c(=O)c2cnc(N3CCNCC3)nc21`, the Potency entry was “inactive”.

`CCOc1ccc(N=Nc2ccc(/C=C/c3ccc(N=Nc4ccc(OCC)cc4)cc3S(=O)(=O)O)c(S(=O)(=O)O)c2)cc1`: the Potency entry is “inactive”.

Take `COc1cc(C(=O)OCCCN2CCCN(CCCOC(=O)c3cc(OC)c(OC)c(OC)c3)CC2)cc(OC)c1OC`: the Potency was 8.49 µM (active).

For `NS(=O)(=O)c1ccc(N2CCCCS2(=O)=O)cc1`, the Potency result is “inactive”.

`CCCCCCCC/C=C\CCCCCCCC(=O)OCC`: the Potency entry is “inactive”.

For `Nc1cc(C(=O)O)c(O)c(S(=O)(=O)O)c1`, the Potency entry was “inactive”.

With `C/C=C/C(=O)CC`, the activity change, negative = cytotoxicity is 0.822% [at 15.8 µM] (inactive).

Take `ClCCOCCOCCCl`: the Potency entry was “inactive”.

On to `CCN(CC)CCNC(=O)c1cc(Br)c(N)cc1OC`, for which the Potency entry is “inactive”.

`O=C(O)C(S)C(S)C(=O)O` (centres undefined): the Potency entry was “inactive”.

As to `O=[N+]([O-])c1ccc2[nH]ncc2c1`, the Potency result is “inactive”.

For `CN(C)c1ccc(/C=C/c2ccc([N+](=O)[O-])cc2)cc1`, the activity change, negative = cytotoxicity was -4.06% [at 6.97 µM] (inactive).

On to `C[N+]1(C)CCC(OC(=O)C(O)(c2ccccc2)C2CCCC2)C1` (centres undefined), for which the Potency result is “inactive”.

Consider `CCO[Si](CCCCl)(OCC)OCC`, for which the Potency entry is “inactive”.

Regarding `Nc1ncn([C@H]2C[C@H](O)[C@@H](CO)O2)c(=O)n1`, the Potency result is “inactive”.

`O=C1OC(=O)C2C3C=CC(C3)C12` (centres undefined): the Potency result was “inactive”.

On to `CCCCCCCCO[C@@H]1O[C@H](CO)[C@@H](O)[C@H](O)[C@H]1O`, for which the Potency entry is “inactive”.

With `C/C(=C(\CCOP(=O)(O)O)SC(=O)c1ccccc1)N(C=O)Cc1cnc(C)nc1N`, the activity change, negative = cytotoxicity is 2.35% [at 6.97 µM] (inactive).

As for `CCCCOC(=O)CCCCCCCC(=O)OCCCC`, the Potency entry is “inactive”.

Regarding `CN1C[C@H]2c3ccccc3Oc3ccc(Cl)cc3[C@@H]2C1`, the Potency entry is “inactive”.

For the molecule `O=C(O)c1ccccc1Cl`, the Potency entry is “inactive”.

For the molecule `Cc1cc(N)c2cc(NC(=O)Nc3ccc4nc(C)cc(N)c4c3)ccc2n1`, the Potency result is “inactive”.

As to `O=C1CCC(=O)O1`, the Potency result is “inactive”.

In the case of `O=C(NCCO[N+](=O)[O-])c1cccnc1`, the Potency result is “inactive”.

As for `C[C@H](CCC(=O)O)[C@H]1CC[C@H]2[C@@H]3CC[C@@H]4C[C@H](O)CC[C@]4(C)[C@H]3C[C@H](O)[C@]12C`, the Potency entry is “inactive”.

In the case of `CCc1cc(C2=C(C(=O)O)N(c3ccccc3C(F)(F)F)S(=O)(=O)c3ccccc32)cc2c1OCO2`, the Potency entry was “inactive”.
